An excerpt weighted towards active compounds, which were near 7.3% of everything screened.
FLuc counter = qHTS profiling assay for firefly luciferase inhibitor/activator using purifed enzyme and Km concentrations of substrates (counterscreen for miR-21 project); Luciferin 4-monooxygenase (Photinus pyralis), P08659; purified FLuc, Km substrates, luminescence inhibition; Potency, µM (highest dose often 57.5 µM), without a hit: top-dose activity change, negative = inhibition, actives largely listed as inhibitors; 360,000 tested, 6.9% active;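 note: plate controls were vehicle for no effect and reference inhibitor for full effect; nearly all actives have a fitted effect of over 55% in size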
Target sequence (P08659 whole entry, looked up): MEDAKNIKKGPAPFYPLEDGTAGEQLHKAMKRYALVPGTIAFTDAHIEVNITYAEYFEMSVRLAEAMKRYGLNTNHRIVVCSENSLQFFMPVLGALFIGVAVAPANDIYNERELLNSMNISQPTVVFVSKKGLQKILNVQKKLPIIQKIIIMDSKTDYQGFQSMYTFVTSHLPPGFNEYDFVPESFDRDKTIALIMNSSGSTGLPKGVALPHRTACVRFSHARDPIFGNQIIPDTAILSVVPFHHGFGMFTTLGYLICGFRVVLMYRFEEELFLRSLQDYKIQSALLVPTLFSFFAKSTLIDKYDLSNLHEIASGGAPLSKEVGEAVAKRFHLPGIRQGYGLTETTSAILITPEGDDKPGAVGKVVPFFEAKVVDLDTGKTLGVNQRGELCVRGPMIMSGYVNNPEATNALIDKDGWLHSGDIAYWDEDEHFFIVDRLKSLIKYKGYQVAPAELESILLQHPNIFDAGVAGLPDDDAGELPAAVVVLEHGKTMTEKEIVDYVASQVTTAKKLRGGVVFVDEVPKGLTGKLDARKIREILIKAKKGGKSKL
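Biochemical qHTS of compounds, final roughly 60 µM downward over six points, against 10 nM purified firefly luciferase using Km concentrations of substrates (10 uM D-luciferin, 10 uM ATP) in Tris acetate pH 7.5 buffer; luminescence output.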
Rab9 prom act = qHTS Assay for Rab9 Promoter Activators; Huh7 Rab9 promoter-luciferase reporter, luminescence, 24 h; Potency, µM (highest dose often 9.22 µM), for inactives: top-dose activation, negative = inhibition, actives largely listed as activators; 320,000 tested, 2.8% active; note: % of control where 0% means no effect; nearly all actives have a fitted effect of over 60% in size
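Quantitative HTS format; Huh7 Rab9-luciferase reporter cells (1500/well) receive compound 2 h post-plating, incubate 24 h at 37 °C, then get luciferase reagent for 10 min before luminescence reading.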
SMN2 splice enh = qHTS Assay for Enhancers of SMN2 Splice Variant Expression. HEK293 SMN2-luciferase splicing reporter, luminescence, 30-36 h. Potency, µM (top dose mostly 46.1 µM), for the others: at the top dose activity change, positive = activation, most hits filed as activators. 210,000 tested, 2.8% active; note: % of control where 0% means no effect; nearly all actives have a fitted effect of over 55% in size
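HEK293 cells carry an SMN2 minigene-luciferase reporter in which exon 7 inclusion puts luciferase in frame. Cells were seeded at 2000 cells/well, attached for 10-12 hours, then exposed to compounds for 30-36 hours at 37C before ONE-Glo luminescence.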
ELG1 genotoxic = qHTS screen for small molecules that induce genotoxicity in human embryonic kidney (HEK293T) cells expressing luciferase-tagged ELG1; HEK293T ELG1-luciferase reporter, luminescence, 16 h; Potency, µM (titrated, usually from 46 µM), for the others: at the top dose activity change, positive = activation, actives largely listed as activators; 330,000 tested, 1.3% active; note: % of control where 0% means no effect; nearly all actives have a fitted effect of over 60% in size
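Step 1: seed 2,000 HEK293T ELG1-luciferase cells per well. Step 2: add compound or DMSO, incubate 16 hr at 37 °C. Step 3: ONE-Glo, 30 min at room temperature, read luminescence.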
NPC1 prom act = qHTS Assay for NPC1 Promoter Activators | Potency, µM (highest dose often 9.22 µM), for inactives: at the highest dose activation, usual class: activators | AID 485313, 2010 | Huh7 NPC1 promoter luciferase reporter, 24 h | 320,000 tested, 2.4% active; note: % of control where 0% means no effect; nearly all actives have a fitted effect of over 60% in size
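Luciferase expression driven by the NPC1 promoter was measured in stably transfected Huh7 cells after a 24 h compound incubation, using a luciferase reagent and a luminescence read.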
uPA surface inh = qHTS for Inhibitors of Cell Surface uPA Generation; cell surface uPA generation assay, qHTS; 330,000 tested, 0.31% active; Potency, µM (titrated, usually from 38.3 µM), for inactives: at the top dose activity change, negative = inhibition, usual class: inhibitors; AID 540303, 2011; active = well fitted inhibition curve with a large enough effect; inconclusive = small, poorly fitted or top-dose-only effect; inactive = no such curve, though single readings can be large or run the other way; tested in mouse RAW 264.7 cells; note: % is set by controls: 0 for no effect and ±100 for the full control effect; nearly all actives have a fitted effect of over 55% in size
Active calls of the source: *; ? = inconclusive; nt = no result shown; [ ] = another dose, or the depositor's remark. Unless noted, calls come from the whole dose curve; as a rule, active = well fitted curve in the direction sought with a large enough effect; inconclusive = small, poorly fitted or top-dose-only effect, or another doubt; inactive = no such curve, though single readings can be large; an effect the other way counts as inactive or inconclusive. Potency is the fitted concentration of half-maximal effect.

SMILES | FLuc counter | Rab9 prom act | SMN2 splice enh | ELG1 genotoxic | NPC1 prom act | uPA surface inh
CCOC(=O)C1CCCN(S(=O)(=O)c2csc(C(N)=O)c2)C1 (stereo not drawn) | -1.5% | nt | nt | nt | nt | nt
Cc1ccc(CCN2CC(C(=O)NC3CCCCC3)CC2=O)cc1 (stereo not drawn) | 4.1% | 0.3% | nt | 0.2%[9.26 µM] | 0.1% | -10.6%
O=C(CCN1C(=O)/C(=C/c2ccco2)SC1=S)Nc1ccc(C(=O)O)c(O)c1 | 7.57µM* | -3.1% | nt | -3.5% | -1.2% | 5.6%
Cc1ccc(NC(=O)Nc2ccc3c(c2)nc(C)n3C)cc1C | 2.69µM* | 0.631µM* | nt | ? | 1.26µM* | nt
O=C(Nc1cccc(Cl)c1)c1cc(-c2ccc3c(c2)OCCO3)on1 | 0.477µM* | nt | nt | nt | nt | nt
COc1ccc(NCc2cc3cc4c(cc3n(CC(=O)Nc3cc(C)ccc3C)c2=O)OCCO4)cc1 | -2.3% | nt | nt | nt | nt | nt
CC1(C)CC(=O)c2sc(NC(=O)C(C)(C)C)nc2C1 | ? | 2.82µM* | nt | ? | ? | 0.5%
CCCOc1cccc(C(=O)NC(=S)Nc2ccccc2)c1 | 8.49µM* | ? | 12.6µM* | ? | ? | 1.2%
O=C(Nc1ccccc1C(=O)N/N=C/c1ccco1)c1ccc(F)cc1 | 8.49µM* | -4.0% | 13.9% | -1.3% | -2.1% | -1.2%
Cc1cc(C)c(S(=O)(=O)N2CCN(c3ccccn3)CC2)c(C)c1 | -2.0% | -6.3% | nt | -4.7% | -3.1% | -4.1%
CCOc1ccc2nc(SCC(=O)Nc3ccc4[nH]c(=O)[nH]c4c3)[nH]c2c1 | 13.5µM* | 0.6% | nt | -0.1% | 7.4% | -1.0%
O=C(c1cccc(F)c1)N1CCC[C@@]2(CCN(Cc3ccccc3)C2)C1 | nt | nt | 2.2% | nt | nt | nt
O=S(=O)(c1ccccc1)N1CCC[C@@]2(CCN(C(c3ccccc3)c3ccccc3)C2)C1 | nt | nt | -6.9% | nt | nt | nt
Cc1cccc(-c2ocnc2C(=O)Nc2ccccc2C(=O)N2CCCC2)c1 | ? | -0.1% | nt | -28.5% | -1.0% | -5.5%
O=C(CSc1nnc(-c2ccccc2F)o1)NC(=O)Cc1ccccc1 | nt | 1.3% | nt | -1.2% | -2.3% | 10.5%
O=C(O)c1ccccc1CSc1nc2ccccc2o1 | 10.7µM* | ? | ? | ? | 4.47µM* | -2.5%
Cc1ccccc1-c1nc2cc(Cl)ccc2c(=O)o1 | -11.4% | 1.4% | nt | 0.3% | -3.9% | 17.0%
CN(C)CCCNC(=O)C(=O)Nc1ccc2c(c1)N(S(=O)(=O)c1cccs1)CCC2 | -1.1% | -5.9% | nt | 1.5% | 1.6% | -6.2%
CCCOc1ccc(/C=N/Nc2cc(N3CCOCC3)ncn2)c(O)c1 | -4.8% | -44.5% | nt | 17.7% | -39.5% | ?
CNS(=O)(=O)c1cc2c3c(cccc3c1)C(=O)NC2=O | 3.0% | -0.9% | -78.5% | 11.3% | -4.0% | 7.08µM*
O=[N+]([O-])c1cccc2ccc(/C=C/c3ccc(F)cc3)nc12 | 8.49µM* | 1.3% | ? | 24.5% | 19.7% | -0.4%
CCSc1nnc(NC(=O)c2cc(C)oc2C)s1 | 16.9µM* | ? | 11.2µM* | 7.31µM* | ? | nt
CCCCC(=O)Nc1cccc(NC(=O)c2ccc(Br)o2)c1 | 4.8%[2.3 µM] | ? | 35.5µM* | -1.8% | 1.7% | nt
CN(C)S(=O)(=O)c1ccc(C(=O)Nc2ccc(Cl)cc2)cc1 | ? | 6.4% | -9.5% | -4.7% | 3.4% | -8.6%
CSc1ncc(-c2ccc(Cl)cc2)[nH]1 | 9.53µM* | 3.16µM* | nt | ? | 3.16µM* | -1.1%
SMILES | FLuc counter | Rab9 prom act | SMN2 splice enh | ELG1 genotoxic | NPC1 prom act | uPA surface inh
COc1cc(CN2CCNC(=O)C2CC(=O)NCc2csc(C(C)C)n2)cc(OC)c1 (stereo not drawn) | 0.1% | -7.6% | nt | 1.0% | -4.8% | 4.8%
O=c1cc(/C=C/c2ccccc2)oc2ccccc12 | 6.01µM* | 2.24µM* | 11.2µM* | 2.59µM* | ? | nt
COC(=O)c1sc2nc(-c3ccco3)ccc2c1N | 0.379µM* | 1.12µM* | 6.31µM* | ? | 1.41µM* | -8.2%
CCCCN(CC)C(=O)Nc1ccc2c(c1)N(C)C(=O)c1ccccc1S2 | -1.4% | nt | nt | nt | nt | nt
O=C(NCCc1ccccc1)c1ccc(Cn2c(SCc3ccccc3)nc3cccnc32)cc1 | 6.01µM* | nt | nt | nt | nt | nt
COc1ccc(-c2cc3nc[nH]c(=O)c3s2)cc1 | 3.79µM* | 2.82µM* | 12.6µM* | 4.11µM* | ? | -7.7%
COc1ccc(-n2nc(C(=O)NCC(=O)N3CCCCC3)c3ccccc3c2=O)c(OC)c1 | 3.79µM* | ? | nt | ? | 23.0% | -7.2%
O=C(COC(=O)c1ccccn1)Nc1nc(-c2ccccc2)cs1 | ? | 21.0% | nt | 23.9% | 0.1% | -1.0%
C/C(=N\NC(=S)NCc1ccccc1)c1ccccc1 | ? | 2.7% | 9.3% | 7.8% | 1.1% | 1.0%
Cc1ccc(C(=O)/C=C/c2cn(CC(O)CN3CCOCC3)c3ccccc23)cc1 (stereo not drawn) | ? | 14.7% | -24.6% | -1.3% | 6.8% | -6.6%
Cc1ccc2nc(-c3ccc(Cl)c(NC(=O)c4cccnc4)c3)oc2c1 | 0.601µM* | nt | -3.8% | nt | nt | nt
CC(C)c1nn2c(=O)cc(COC(=O)c3ccc(NC(=O)c4cccs4)cc3)nc2s1 | -0.6% | nt | nt | nt | nt | nt
Cc1ccc(O)c(CNc2cccc(C)n2)c1 | -22.8% | 4.1% | nt | 0.8% | 1.9% | -5.1%
O=C(NCc1ccco1)c1ccc2c(c1)N(Cc1ccc(F)cc1)C(=O)c1ccccc1S2(=O)=O | 1.8% | nt | -2.7% | nt | nt | nt
Cc1ccccc1NC(=O)c1nc2nccc(C)n2n1 | ? | 3.55µM* | 14.1µM* | ? | ? | nt
CC1CCc2c(sc(NC(=O)CCCOc3ccc(C(C)(C)C)cc3)c2C(N)=O)C1 (stereo not drawn) | -0.1% | nt | -8.4% | nt | nt | nt
O=C1Nc2ccccc2S/C1=C/c1cccs1 | ? | -33.1% | nt | 11.5% | -44.5% | -7.0%
COc1cccc(Cn2c(=O)n(-c3ccc(Br)cc3F)c(=O)c3sc4ccccc4c32)c1 | -1.7% | nt | -7.6% | nt | nt | nt
CCCC(=O)Nc1nnc(C2CCCO2)s1 (stereo not drawn) | -3.4% | -1.9% | nt | -0.6% | -1.5% | 1.2%
CN(C)c1ccc(CN(CC2CCCO2)C(=O)COc2ccc(Cl)cc2)cc1 (stereo not drawn) | -1.6% | nt | -5.9% | nt | nt | nt
O=C1c2ccccc2C(=O)N1CCN1CCc2ccccc21 | 13.5µM* | ? | 25.4% | ? | ? | 3.8%
O=C(O/N=C(/c1ccccc1)c1ccncc1)c1ccc(F)cc1 | -4.7% | -1.8% | -20.1% | -3.3% | -4.8% | -2.3%

Compound activity as filed in PubChem.
